Measurements published in PubChem BioAssay (NCI).
Compounds without any hit were thinned out: in the full panel of roughly 83,000, 20% have a hit.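 Values shown are percent growth following 48 h exposure of cells in 96-well plates to a single concentration of compound; below 10 was considered active.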 Active and inactive are the calls of the source.

Tests used:
Test in all cases: NCI-60 one-dose screen, 48 h (100 = growth as untreated, 0 = no growth, -100 = all killed)
Conditions in all cases: 10 µM
RPMI-8226 leukemia = tested on: RPMI-8226 leukemia
OVCAR-8 ovarian = tested on: OVCAR-8 ovarian
OVCAR-5 ovarian = tested on: OVCAR-5 ovarian
OVCAR-4 ovarian = tested on: OVCAR-4 ovarian
SK-OV-3 ovarian = tested on: SK-OV-3 ovarian
IGROV1 ovarian = tested on: IGROV1 ovarian
OVCAR-3 ovarian = tested on: OVCAR-3 ovarian
HS 578T breast = tested on: HS 578T breast
NCI/ADR-RES ovarian = tested on: NCI/ADR-RES ovarian

Measured: growth

Cc1ccc(-c2cc(-c3cc4ccccc4nc3Cl)[nH]c(=O)n2)cc1
active: RPMI-8226 leukemia -30.1% | OVCAR-8 ovarian -49.3% | OVCAR-5 ovarian -8.44% | OVCAR-3 ovarian 8.33% | HS 578T breast 1.21% | NCI/ADR-RES ovarian -38.8%
inactive: OVCAR-4 ovarian 48.1% | SK-OV-3 ovarian 51.6% | IGROV1 ovarian 28.6%

CN1CCN(c2ccc(C(=O)/C=C/c3cc(Br)ccc3F)cc2)CC1
inactive: OVCAR-8 ovarian 64.2% | OVCAR-5 ovarian 135% | OVCAR-4 ovarian 59.6% | SK-OV-3 ovarian 44.4% | IGROV1 ovarian 33.1% | OVCAR-3 ovarian 33.8% | HS 578T breast 95.1% | NCI/ADR-RES ovarian 35.3%
active: RPMI-8226 leukemia -24.7%

COc1ccc(N(C)c2cc(C#N)nc3ccccc23)cc1/C=C/C(=O)NO
active: RPMI-8226 leukemia 5.81% | OVCAR-8 ovarian -37.9% | OVCAR-5 ovarian -46.2% | OVCAR-4 ovarian 7.41% | SK-OV-3 ovarian -22.7% | IGROV1 ovarian -57.4% | OVCAR-3 ovarian -43.4% | HS 578T breast -18.2% | NCI/ADR-RES ovarian -41.9%

C=C(C)[C@@H]1CC[C@]2(COP(=O)(OCC)OCC)CC[C@]3(C)[C@H](CC[C@@H]4[C@@](C)(CCCN)[C@H](C(=C)C)CC[C@]43C)[C@@H]12
active: RPMI-8226 leukemia -34.4%
inactive: OVCAR-8 ovarian 26% | OVCAR-5 ovarian 43.2% | OVCAR-4 ovarian 23.2% | SK-OV-3 ovarian 46.2% | IGROV1 ovarian 40.4% | OVCAR-3 ovarian 24.2% | HS 578T breast 31.3% | NCI/ADR-RES ovarian 18.9%

CC(=C(c1ccc(OCCN2CCCCC2)cc1)c1ccc(OCCN2CCCCC2)cc1)c1ccccc1
inactive: OVCAR-8 ovarian 53.5% | OVCAR-5 ovarian 46.3% | OVCAR-4 ovarian 63.8% | SK-OV-3 ovarian 74.6% | IGROV1 ovarian 60.7% | OVCAR-3 ovarian 28.3% | HS 578T breast 29.5% | NCI/ADR-RES ovarian 51.6%
active: RPMI-8226 leukemia -31.3%

O=C(c1ccc(O)cc1)C1[C@H](c2ccccc2Br)[C@@H](c2ccccc2)NC12C(=O)Nc1ccc(Cl)cc12 (some centres undefined)
active: RPMI-8226 leukemia 4.84% | OVCAR-8 ovarian 4.97% | OVCAR-5 ovarian -2.71% | IGROV1 ovarian 7.88% | OVCAR-3 ovarian -46.2% | HS 578T breast 5.54%
inactive: OVCAR-4 ovarian 17% | SK-OV-3 ovarian 29.6% | NCI/ADR-RES ovarian 11.2%

O=C(Nc1ccccc1)Nc1nc2ccccc2s1
inactive: RPMI-8226 leukemia 78.3% | OVCAR-8 ovarian 90.2% | OVCAR-5 ovarian 92.4% | OVCAR-4 ovarian 78.2% | SK-OV-3 ovarian 78.4% | IGROV1 ovarian 54.8% | OVCAR-3 ovarian 110% | HS 578T breast 86.9% | NCI/ADR-RES ovarian 91.8%

CN1CCN(c2ccc(Nc3nc(N4CCN(S(=O)(=O)c5ccc(Cl)cc5)CC4)c4sccc4n3)cc2)CC1
active: RPMI-8226 leukemia -23.6% | OVCAR-8 ovarian -82.9% | OVCAR-5 ovarian -80.9% | OVCAR-4 ovarian -82.6% | OVCAR-3 ovarian -34.9%
inactive: SK-OV-3 ovarian 116% | IGROV1 ovarian 84.3% | HS 578T breast 83.9% | NCI/ADR-RES ovarian 16.1%

CC1(C)CC[C@]2(C(=O)N3CCOCC3)CC[C@]3(C)C(=CC[C@@H]4[C@@]5(C)CC[C@H](NCO)C(C)(C)[C@@H]5CC[C@]43C)[C@H]2C1
active: RPMI-8226 leukemia -38.5% | OVCAR-8 ovarian -73.5% | OVCAR-5 ovarian -99.9% | OVCAR-4 ovarian -89.5% | SK-OV-3 ovarian -86.4% | IGROV1 ovarian -85.6% | OVCAR-3 ovarian -82.7% | HS 578T breast -68.2% | NCI/ADR-RES ovarian -73.1%

O=c1[nH][nH]c(Nc2ccccc2)c1N=Nc1ccc(F)cc1
inactive: RPMI-8226 leukemia 112% | OVCAR-8 ovarian 101% | OVCAR-5 ovarian 112% | OVCAR-4 ovarian 80.5% | SK-OV-3 ovarian 94.5% | IGROV1 ovarian 80.3% | OVCAR-3 ovarian 103% | HS 578T breast 65.2% | NCI/ADR-RES ovarian 100%

O=C1Nc2ccc(Cl)cc2/C1=C/c1cccc(OCc2ccccc2)c1
inactive: OVCAR-8 ovarian 14.6% | OVCAR-5 ovarian 69.2% | OVCAR-4 ovarian 33.5% | SK-OV-3 ovarian 75.3% | IGROV1 ovarian 36.7%
active: RPMI-8226 leukemia -28.1% | OVCAR-3 ovarian 8.28% | HS 578T breast 6.44% | NCI/ADR-RES ovarian 8.34%

CC1(C)CC[C@]23CC[C@]4(C)[C@H](CC[C@@H]5[C@@]6(C)CC[C@H](N)C(C)(C)[C@@H]6CC[C@]54C)[C@H]2[C@H]1OC3=O
active: RPMI-8226 leukemia -31.4% | OVCAR-8 ovarian -50.7% | OVCAR-5 ovarian -99.9% | OVCAR-4 ovarian -90.3% | SK-OV-3 ovarian -32.1% | IGROV1 ovarian -94.2% | OVCAR-3 ovarian -81% | HS 578T breast -62.2% | NCI/ADR-RES ovarian -69.4%

O=C(c1ccccc1)n1ccc(-c2cc3cc(Br)ccc3oc2=O)n1
active: NCI/ADR-RES ovarian -2.98%
inactive: RPMI-8226 leukemia 24.6% | OVCAR-8 ovarian 22.5% | OVCAR-5 ovarian 34.6% | OVCAR-4 ovarian 26.2% | SK-OV-3 ovarian 12.5% | IGROV1 ovarian 16% | OVCAR-3 ovarian 38.8% | HS 578T breast 48.5%

C=C(C)[C@@H]1CC[C@]2(C)[C@H](CC=C3[C@@H]4CC(C)(C)CC[C@]4(C(=O)N4CCOCC4)CC[C@]32C)[C@@]1(C)CCCN
active: RPMI-8226 leukemia -51.2% | OVCAR-8 ovarian -66.3% | OVCAR-5 ovarian -98.9% | OVCAR-4 ovarian -89.4% | SK-OV-3 ovarian -94.6% | IGROV1 ovarian -91.2% | OVCAR-3 ovarian -84.8% | HS 578T breast -63.4% | NCI/ADR-RES ovarian -59.8%

O=C(c1ccc(-n2c(=O)[nH]c3ccccc3c2=O)cc1)N1CCOCC1
inactive: RPMI-8226 leukemia 120% | OVCAR-8 ovarian 108% | OVCAR-5 ovarian 102% | OVCAR-4 ovarian 114% | SK-OV-3 ovarian 124% | IGROV1 ovarian 104% | OVCAR-3 ovarian 108% | HS 578T breast 101% | NCI/ADR-RES ovarian 106%

O=C1NC(=NC23CC4CC(CC(C4)C2)C3)N/C1=C\c1ccc2ncsc2c1
inactive: OVCAR-8 ovarian 10.5% | SK-OV-3 ovarian 25.1%
active: RPMI-8226 leukemia -14.7% | OVCAR-5 ovarian -7.67% | OVCAR-4 ovarian 8.44% | IGROV1 ovarian 4.69% | OVCAR-3 ovarian -6.21% | HS 578T breast -0.802% | NCI/ADR-RES ovarian -10.5%

Cc1ccc(CSc2nc(-c3ccc(F)cc3)c(C#N)c(=O)[nH]2)cc1
inactive: RPMI-8226 leukemia 91.5% | OVCAR-8 ovarian 97.8% | OVCAR-5 ovarian 99% | OVCAR-4 ovarian 96.5% | SK-OV-3 ovarian 105% | IGROV1 ovarian 113% | OVCAR-3 ovarian 102% | HS 578T breast 105% | NCI/ADR-RES ovarian 95.9%

CC(=O)NCC1=C(C)C=C2C(=O)[C@](C)(O)C3(CC3)C(C)=C21
inactive: RPMI-8226 leukemia 82.7%
active: OVCAR-8 ovarian -63.6% | OVCAR-5 ovarian -28.8% | OVCAR-4 ovarian -53% | SK-OV-3 ovarian -58.5% | IGROV1 ovarian -39.3% | OVCAR-3 ovarian -19.9% | HS 578T breast -37.4% | NCI/ADR-RES ovarian -46.1%

O=C(Nc1ccc(I)cc1)Nc1nc2ccc([N+](=O)[O-])cc2s1
active: RPMI-8226 leukemia -71.7% | OVCAR-8 ovarian -76.1% | OVCAR-5 ovarian -98.4% | OVCAR-4 ovarian -77.3% | SK-OV-3 ovarian -69.9% | IGROV1 ovarian -95.7% | OVCAR-3 ovarian -92% | HS 578T breast -64.9% | NCI/ADR-RES ovarian -88.4%

O=C1Nc2cc(Cl)ccc2/C1=C/c1ccc(OCc2ccc(Br)cc2F)cc1
active: RPMI-8226 leukemia 0.87% | OVCAR-8 ovarian -79.6% | OVCAR-4 ovarian -53.8% | SK-OV-3 ovarian -20.3% | IGROV1 ovarian -41.9% | OVCAR-3 ovarian -82.1% | HS 578T breast -16.8% | NCI/ADR-RES ovarian -71%
inactive: OVCAR-5 ovarian 25.2%

CC(=O)c1ccc(NC(=O)NCn2c(=O)[nH]c3ccccc3c2=O)cc1
inactive: RPMI-8226 leukemia 87.8% | OVCAR-8 ovarian 101% | OVCAR-5 ovarian 107% | OVCAR-4 ovarian 107% | SK-OV-3 ovarian 94.9% | IGROV1 ovarian 104% | OVCAR-3 ovarian 131% | HS 578T breast 97.3% | NCI/ADR-RES ovarian 107%

O=C(N/N=C/c1ccc(-c2cccc([N+](=O)[O-])c2)o1)c1[nH]c2ccc(Br)cc2c1-c1ccccc1
inactive: RPMI-8226 leukemia 12% | OVCAR-5 ovarian 23.3% | OVCAR-4 ovarian 45.5% | SK-OV-3 ovarian 32.2% | IGROV1 ovarian 33.7%
active: OVCAR-8 ovarian -19.9% | OVCAR-3 ovarian 1.91% | HS 578T breast -2.96% | NCI/ADR-RES ovarian -50.9%

CN1CCN(c2ccc(Nc3nc(NCCNC(=O)c4ccc(C(F)(F)F)cc4)c4sccc4n3)cc2)CC1
inactive: OVCAR-8 ovarian 21% | OVCAR-5 ovarian 42.3% | SK-OV-3 ovarian 77% | IGROV1 ovarian 65% | OVCAR-3 ovarian 27.8% | NCI/ADR-RES ovarian 38.5%
active: RPMI-8226 leukemia -40.1% | OVCAR-4 ovarian -33.2% | HS 578T breast -8.08%

C#Cc1ccc(S(=O)(=O)Nc2cccc(-c3csc(NC(C)=O)n3)c2)cc1
inactive: RPMI-8226 leukemia 42.1% | OVCAR-8 ovarian 85.5% | OVCAR-5 ovarian 101% | OVCAR-4 ovarian 59.7% | SK-OV-3 ovarian 88.9% | IGROV1 ovarian 49.5% | OVCAR-3 ovarian 82.7% | HS 578T breast 83.6% | NCI/ADR-RES ovarian 70.8%

O=C(Nc1nc2ccc([N+](=O)[O-])cc2s1)Nc1ccccc1I
active: RPMI-8226 leukemia -27.9% | OVCAR-5 ovarian 5.55% | SK-OV-3 ovarian -7.59% | HS 578T breast 9.12% | NCI/ADR-RES ovarian -5.83%
inactive: OVCAR-8 ovarian 11% | OVCAR-4 ovarian 14.4% | IGROV1 ovarian 19.7% | OVCAR-3 ovarian 14.4%

COc1csc(/C=N/NC(=O)c2[nH]c3ccc(Br)cc3c2-c2ccccc2)c1
inactive: OVCAR-5 ovarian 17.5% | OVCAR-4 ovarian 30.3% | SK-OV-3 ovarian 26.3% | IGROV1 ovarian 22%
active: RPMI-8226 leukemia 6.04% | OVCAR-8 ovarian 2.26% | OVCAR-3 ovarian 6.96% | HS 578T breast -1.74% | NCI/ADR-RES ovarian -35.2%
